TDP1 cell CPT – DT40-hTDP1 cell growth loss with CPT; chicken DT40 Tdp1-/-;hTDP1 cells + 20 nM CPT, ATP luminescence, 48 h; Potency, µM (titrated, usually from 46.2 µM), usual class: inhibitors; actives 12% (n = 420,000); note: nearly all actives have a fitted effect of over 55% in size
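Chicken DT40 Tdp1-/- cells complemented with human TDP1, 400 cells/well, exposed to compounds plus 20 nM camptothecin for at least 48 h at 37 C; viability read as ATP content by CellTiter-Glo luminescence.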
TDP1 cell noCPT – qHTS for Inhibitors of human tyrosyl-DNA phosphodiesterase 1 (TDP1): qHTS in cells in absence of CPT. Potency, µM (series often up to 46.2 µM), most hits filed as inhibitors. actives 15% (n = 420,000). DT40 Tdp1-/- hTDP1 cells, no CPT, ATP luminescence, 48 h; note: nearly all actives have a fitted effect of over 55% in size
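Chicken DT40 Tdp1-/- cells complemented with human TDP1, screened without camptothecin (DMSO vehicle only), 400 cells/well. Compounds pin-transferred, cells incubated at 37 °C for at least 48 hr. Growth read as ATP-dependent luminescence (CellTiter-Glo, 30 min at RT).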
HT1080 IDH1KD tx – HT-1080 IDH1 knockdown cell toxicity (counter line); Potency, µM (top dose mostly 46.1 µM), usual class: cytotoxic; HT-1080 IDH1 knockdown viability, ATP luminescence, 48 h; actives 2% (n = 360,000)
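Luminescent ATP read-out (CellTiter-Glo, 10 min at room temperature) after 48 h compound exposure at 37 °C gave viability of IDH1-knockdown HT-1080 cells. Activity was normalised to DMSO and cell-free wells, then fitted as concentration-response curves.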
HT1080NT lethal – kills 2HG-producing HT-1080-NT fibrosarcoma cells. HT-1080-NT fibrosarcoma viability, CellTiter-Glo ATP luminescence, 48 h. Potency, µM (doses to about 46.1 µM), actives largely listed as cytotoxic. actives 1.6% (n = 360,000). AID 686970;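 note: NT is the 2HG producing partner of a matched IDH1 knockdown line; nearly all actives have a fitted effect of over 55% in size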
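Luminescent CellTiter-Glo readout after 48 hours of compound exposure at 37 degrees C defined viability of HT-1080-NT cells. Activity was normalized to DMSO wells and cell-free media wells; concentration-response curves were fitted and assigned curve classes.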
IL1B secr inh – inflammasome signaling inhibition, IL-1 beta readout; THP-1 LPS/ATP IL-1B secretion, AlphaLISA, 16 h; hits give low values; activity change, % at 57.5 µM; actives 4.7% (n = 360,000); AID 743279; in the data active = activity change below about -50%; inconclusive = mostly about -30% to -49%
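THP-1 cells pretreated 1 hr with compounds (up to 57.5 uM final), then stimulated with LPS (250 ng/mL final) plus ATP (1.25 mM final); secreted IL-1B measured by AlphaLISA after 16 hr, decreased signal indicating inhibition.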
A number is an active result; 0 = inactive; ? = inconclusive; - = no result shown; [ ] = another dose, or the depositor's remark. The list is not random: actives were taken first. Their share in the collection is about 19%. Unless noted, calls come from the whole dose curve; as a rule, active = well fitted curve in the direction sought with a large enough effect; inconclusive = small, poorly fitted or top-dose-only effect, or another doubt; inactive = no such curve, though single readings can be large; an effect the other way counts as inactive or inconclusive.

SMILES	TDP1 cell CPT	TDP1 cell noCPT	HT1080 IDH1KD tx	HT1080NT lethal	IL1B secr inh
COC(=O)c1c(C)[nH]c(C)c1C(=O)c1ccccc1Cc1ccccc1	40µM	7.3µM	0	0	0
O=C(CN(C(=O)CNC(=O)c1ccco1)c1ccccc1F)NC1CCCCC1	0	0	0	0	0
Cc1ccc(C(=O)N/C(=C\c2ccccc2F)c2nc(=S)[nH][nH]2)cc1	21µM	?	0	0	0
CN1CCN(C(=O)c2cccc(COc3cc(Cl)ccc3Cl)c2)CC1	?	22µM	0	?	0
Cn1c(=O)n(C)c2cc(N3CCCCC3)c(NC(=O)c3ccc(Cl)cc3)cc21	0	0	-	-	-
CCOC(=O)[C@@H]1[C@H]2COc3cc(OC)ccc3[C@@H]2N2C(=O)N(c3ccc(C(F)(F)F)cc3)C(=O)[C@@]12C	?	13µM	0	0	0
COc1ccc(NC(=O)c2cc(S(=O)(=O)NCC3COc4ccccc4O3)ccc2F)cc1 (stereo unspecified)	?	?	0	0	?
Cc1ccc(-c2nn(-c3ccccc3)cc2/C=C(\C#N)C(=O)NCc2ccccc2)cc1	0	?	0	0	0
COc1ccc(C(=O)Nc2nc(-c3ccc(Br)cc3)ns2)cc1	0	?	-	-	-
Cc1cc(C)nc(NCCCc2ccccc2)n1	0	0	0	0	0
O=C(CSc1nnc(CNc2ccc(F)cc2)n1Cc1ccccc1)N1CCOCC1	0	0	0	0	0
COc1ccc(OC)c(CCNC(=O)Cn2ccc3cc(S(=O)(=O)N4CCCCC4)ccc32)c1	?	7.31µM	-	-	-
CC(=O)NC(NC(=S)Nc1cccc(Br)c1)C(Cl)(Cl)Cl (stereo unspecified)	?	?	?	0	-60
CCN(Cc1ccccc1)C(=O)Cn1c(=O)oc2cc(S(=O)(=O)N3CCCCCC3)ccc21	16µM	15µM	-	-	-
Cc1cccc(CSc2nnc3[nH]c(=O)cc(-c4ccccc4)n23)c1	0	0	-	-	-
CCCc1ccc2oc(C(=O)N3CCCC3)c(C)c2c1	?	?	0	0	0
CN(C)CC(C)(C)CNC(=O)c1cc(=O)c2ccccc2o1	0	0	0	0	0
O=C(Nc1cc(-c2ccc(F)c(F)c2)no1)c1ccccc1F	0	0	-	-	-
CCN(Cc1cccc(S(=O)(=O)O)c1)c1ccc(C(=C2C=CC(=[N+](CC)Cc3cccc(S(=O)(=O)O)c3)C=C2)c2ccccc2S(=O)(=O)[O-])cc1	2µM	13µM	-	-	-
C[C@@H]1CN([C@@H](C)CO)C(=O)c2cc(Br)cnc2O[C@H]1CN(C)Cc1cccnc1	0	0	0	0	0
COc1cccc(C(=O)Nc2ccccc2C(=O)N2CCCC2)c1	0	0	0	0	0
Cc1ccc(Nc2nc(C)cs2)cc1	?	?	0	0	0
CN(C)CCOc1ccc(-c2c(-c3ccccc3)sc3ccccc23)cc1	10.3µM	6.51µM	?	?	?
Cc1cccc(C(=O)Nc2cccc(OCc3cc(=O)n4cccc(C)c4n3)c2)c1	0	0	-	-	-
O=C1OCC/C1=C\NCCCCCCCCN/C=C1\CCOC1=O	0	?	0	0	0
COC(=O)Cn1cnc(C(=O)Nc2ccc(C)c(C)c2)n1	0	0	0	0	0
CCOC(=O)N1CCN(C(=O)C2CCN(c3nnc(-n4cccc4)s3)CC2)CC1	0	0	0	0	0
CC(C)OCCCNc1ncnc2c1[nH]c1ccccc12	8.9µM	14µM	?	?	-93
COc1ccccc1Cc1c(-c2ccc(OC)c(OC)c2)nc2ccc(C)cn12	?	23µM	?	?	0
N#C/C(=C/c1cn(-c2ccccc2)nc1-c1cccc(S(=O)(=O)N2CCOCC2)c1)C(=O)NCc1ccco1	0	?	0	0	0

Assay outcomes deposited in PubChem BioAssay by National Center for Advancing Translational Sciences (NCATS).
